High-throughput results: PubChem, several laboratories
Shown are actives, neighbours in structure and some others; about 2.1% of the full set was active somewhere.
MsrA act: activators of bovine methionine sulfoxide reductase A; purified bovine MsrA, absorbance read-out; activation, % at 10.6 µM; 360,000 tested, 0.3% active; in the data active = activation above about 7.5%;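 also: 0% = vehicle and 100% = reference activator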
MsrA inh: inhibits bovine methionine sulfoxide reductase A; inhibition, % at 15.5 µM; purified bovine MsrA, absorbance read-out; 360,000 tested, 0.75% active; AID 651718;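 also: 0% = vehicle wells with enzyme and 100% = reference inhibitor wells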
ABCB6 inh 2: blocks the human ABCB6 transporter | Q9NP58 | K562-ABCB6 porphyrin accumulation, flow cytometry, 1 h; active compounds read low | fluorescence ratio to DMSO, % at 10 µM | 360,000 tested, 0.19% active | AID 602162;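 active = fluorescence ratio to DMSO below 75%, the collection mean minus 3 SD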;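 also: signal is porphyrin accumulated inside mitochondria; 100% equals median channel fluorescence of DMSO control wells; lower ratio means ABCB6 inhibition with less porphyrin fluorescence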
Target sequence (Q9NP58 whole entry, looked up): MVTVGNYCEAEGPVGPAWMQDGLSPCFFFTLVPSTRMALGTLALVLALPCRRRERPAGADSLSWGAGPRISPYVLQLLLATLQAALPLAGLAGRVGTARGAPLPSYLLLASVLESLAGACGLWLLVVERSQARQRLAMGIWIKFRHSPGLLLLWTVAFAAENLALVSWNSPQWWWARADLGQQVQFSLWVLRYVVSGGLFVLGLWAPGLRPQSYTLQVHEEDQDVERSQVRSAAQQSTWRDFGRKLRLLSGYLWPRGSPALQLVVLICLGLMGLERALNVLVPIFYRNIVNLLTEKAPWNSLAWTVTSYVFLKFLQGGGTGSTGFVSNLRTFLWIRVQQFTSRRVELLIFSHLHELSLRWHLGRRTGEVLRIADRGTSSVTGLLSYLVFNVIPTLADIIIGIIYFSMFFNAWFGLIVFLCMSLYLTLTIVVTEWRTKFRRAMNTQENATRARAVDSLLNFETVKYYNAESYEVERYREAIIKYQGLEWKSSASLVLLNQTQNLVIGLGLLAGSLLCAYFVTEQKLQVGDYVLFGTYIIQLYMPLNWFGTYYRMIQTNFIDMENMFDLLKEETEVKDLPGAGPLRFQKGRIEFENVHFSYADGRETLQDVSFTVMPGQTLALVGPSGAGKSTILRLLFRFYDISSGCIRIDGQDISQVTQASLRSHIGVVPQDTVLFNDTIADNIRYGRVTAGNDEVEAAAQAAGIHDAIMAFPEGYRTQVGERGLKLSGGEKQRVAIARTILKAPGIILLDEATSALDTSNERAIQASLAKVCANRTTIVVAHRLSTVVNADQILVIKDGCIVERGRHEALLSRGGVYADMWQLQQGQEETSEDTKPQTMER
SMARCA2 activ: SMARCA2 function activation, primary screen. MG213 cells, MMTV-luciferase reporter, dexamethasone, overnight. activation, % at 9.1 µM. 370,000 tested, 1% active. AID 652017; in the data active = activation above about 7.8%;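 also: 0% = vehicle wells and 100% = reference activator wells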
MsrA conf: bovine MsrA inhibition, confirmed | AID 651822 | 2,300 tested, 41% active | purified bovine MsrA, absorbance read-out | inhibition, % at 15.5 µM | shares compounds with MsrA inh;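 also: coupled to thioredoxin reductase with NADPH and selenocystamine and DMSO as substrate; 0% = vehicle only and 100% = full effect of reference inhibitor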
Starred values were filed as active, the others as inactive; · = not tested or not shown. Rule as the data show it, unless noted: active = inhibition above about 4.5%; inactive = the rest.

SMILES | MsrA act | MsrA inh | ABCB6 inh 2 | SMARCA2 activ | MsrA conf
Cc1cccc(C)c1Nc1n[nH]c(=S)s1 | 8 | -1 | 98 | -2 | ·
COc1ccc2c(c1)CCCN2C(=O)C1CCCN(S(=O)(=O)c2ccccc2)C1 (centres undefined) | · | · | · | -6 | ·
CCCCNc1ccc2c(c1)OC[C@@H](CC(C)C)NS2(=O)=O | · | 0 | · | 2 | ·
COc1ccc(-n2c(SCC(=O)N/N=C(/C)c3cccc(O)c3)nc3ccccc3c2=O)cc1 | · | · | · | -4 | ·
CC(=O)Nc1ccc2c(c1)C(=O)N(C)[C@H]1CC[C@H](CC(=O)NCc3ccc(F)cc3)O[C@@H]1CO2 | · | · | · | 3 | ·
COc1ccc(C2=NS(=O)(=O)N(C)C(C(=O)N3CCCCC3C)=C2)cc1 (centres undefined) | -6 | 5.9* | 97 | 2 | 3
C=CCNc1nc(N)c([N+](=O)[O-])c(NCCO)n1 | -5 | 5.0* | 93 | -1 | 4.8*
CN(C)S(=O)(=O)c1cccc(C(=O)N/N=C\c2cccc(C#N)c2)c1 | · | · | · | -3 | ·
CN(C)CCN(C(=O)c1ccc2c(c1)OCCO2)c1nc2cc3c(cc2s1)OCO3 | -3 | 2 | 99 | 0 | ·
CCSc1nnc(NC(=O)c2cccs2)s1 | -3 | 5.2* | 103 | 4 | 3
CSc1ccc(/C=C/C(=O)OCC(=O)NC(C)C)cc1 | -7 | 5.5* | 102 | -1 | 3
Cc1cccc(NC(=O)C2CC(=O)N(c3ccc4c(c3)OCCO4)C2)n1 (centres undefined) | -2 | -1 | 97 | -1 | ·
Cc1ccc(-c2cc(C(F)F)nc(N3CCOCC3)n2)cc1 | -3 | 11* | 97 | 2 | 9.7*
Cc1cccc(NS(=O)(=O)c2cccs2)c1 | -6 | 0 | 97 | 2 | ·
COC(=O)[C@H]1C[C@@]2(n3ccc4ccccc43)c3ccccc3N(S(=O)(=O)c3ccccc3)[C@H]2N1C(=O)CNC1CCCCC1 | · | · | · | -1 | ·
Cc1nc2c(-c3ccc(F)cc3)c(C)nn2c(C)c1CCC(=O)Nc1ccccc1 | -7 | 1 | 96 | -3 | ·
O=C(O)c1ccc(/C=C2\SC(=S)N(NC(=O)c3ccccc3[N+](=O)[O-])C2=O)cc1 | -8 | 4.8* | 93 | -2 | 4
N#C/C(=C/c1cccs1)c1ccccn1 | -5 | 5.1* | 105 | 5 | 5.4*
CC1=C(C(=O)OCC(C)C)C(c2cccc(F)c2)N2C(=O)C(C)SC2=N1 (centres undefined) | 0 | 1 | 95 | 0 | ·
Cc1ncc(CO)c(/C=N/Nc2cccc(Cl)n2)c1O | 2 | 9.4* | 101 | 0 | 3
Cc1ccc(NC(=O)CSCC(=O)N(C)Cc2ccc(Cl)c(Cl)c2)cc1 | -3 | -1 | 95 | -4 | ·
COc1ccc(C2=NS(=O)(=O)N(C)C(C(=O)NCc3ccccn3)=C2)cc1 | -1 | 4.7* | 99 | -4 | 3
Cc1ccc(CN2CCCCC(NC(=O)c3ccc4ccccc4c3)C2=O)cc1 (centres undefined) | · | · | · | -1 | ·
Nc1ccc(C=Cc2ccc(N)cc2)cc1 | -15 | 5.2* | 99 | 0 | 4
C#Cc1cccc(Nc2nc(NCCOC)nc3ccsc23)c1 | -4 | 12* | 93 | 0 | 11*
SMILES | MsrA act | MsrA inh | ABCB6 inh 2 | SMARCA2 activ | MsrA conf
CCOC(=O)C(/C=C(\C#N)C(=O)OCC)=C(/N)N1CCN(c2ccccc2)CC1 | -3 | 6.8* | 98 | 0 | 5.3*
CN(c1nc2nonc2nc1NC1CC1)C1CCOC1 (centres undefined) | -3 | 5.0* | 117 | -3 | 2
CCn1c2ccccc2c2cc(C=Nn3c(-c4ccccn4)n[nH]c3=S)ccc21 | · | · | · | -3 | ·
Cc1ccc2cc(/C=N/NC(=O)CN3CCOCC3)c(Cl)nc2c1 | -3 | 5.0* | 97 | 1 | 3
Fc1cccc(/C=N/Nc2ncnc3nc[nH]c23)c1 | -4 | 5.2* | 95 | 6 | 4
O=C(N/N=C/C=C/c1ccccc1)c1cccnc1 | -3 | 5.3* | 97 | -2 | 4.9*
COc1ccc(/C=N/NC(=O)c2cc3cc(OC)c(OC)cc3[nH]2)cc1 | -1 | 5.3* | 96 | -2 | 7.8*
COC(=O)[C@@]12CCCCC3=C1N(CCC3)C(=O)[C@H]2CC(=O)NCCCCc1ccccc1 | · | · | · | -3 | ·
COc1ccc2cc3cc(C(=O)NCc4cccnc4)oc3nc2c1 | -6 | 5.6* | 101 | 1 | 4
COc1ccc(/C=C/C(=O)NC(=S)NNC(=O)c2cccnc2)cc1 | -2 | 6.0* | 99 | -4 | 5.2*
COc1ccc(-n2c(SC/C=C/c3ccccc3)nnc2-c2cccs2)cc1 | · | · | · | -2 | ·
Cc1ccc(S(=O)(=O)N2CCC[C@H]2C(=O)OCC(=O)N2CCc3ccccc32)cc1 | 0 | 0 | 105 | 0 | ·
CCC(C)[C@H](NC(=O)NCc1cccc(OC)c1)C(=O)OC (some centres undefined) | 1 | 1 | 96 | 1 | ·
